For 32 molecules, Potency results are on record in PubChem BioAssay (NCATS).

Inconclusive results are not listed. Entries that show only a call come without a potency. The source made the active and inactive calls. Calls follow the shape of the dose curve; as a rule, active = well fitted activation curve with a large enough effect in the main read-out, with a control signal flat (not every such curve was filed as active); inconclusive = small, poorly fitted or top-dose-only effect, or effect the other way, or a change in a side signal; inactive = flat fitted curve, though single readings scatter.

Sequence of 3',5'-cyclic-AMP phosphodiesterase 4B (Homo sapiens) (Q07343 whole entry, looked up): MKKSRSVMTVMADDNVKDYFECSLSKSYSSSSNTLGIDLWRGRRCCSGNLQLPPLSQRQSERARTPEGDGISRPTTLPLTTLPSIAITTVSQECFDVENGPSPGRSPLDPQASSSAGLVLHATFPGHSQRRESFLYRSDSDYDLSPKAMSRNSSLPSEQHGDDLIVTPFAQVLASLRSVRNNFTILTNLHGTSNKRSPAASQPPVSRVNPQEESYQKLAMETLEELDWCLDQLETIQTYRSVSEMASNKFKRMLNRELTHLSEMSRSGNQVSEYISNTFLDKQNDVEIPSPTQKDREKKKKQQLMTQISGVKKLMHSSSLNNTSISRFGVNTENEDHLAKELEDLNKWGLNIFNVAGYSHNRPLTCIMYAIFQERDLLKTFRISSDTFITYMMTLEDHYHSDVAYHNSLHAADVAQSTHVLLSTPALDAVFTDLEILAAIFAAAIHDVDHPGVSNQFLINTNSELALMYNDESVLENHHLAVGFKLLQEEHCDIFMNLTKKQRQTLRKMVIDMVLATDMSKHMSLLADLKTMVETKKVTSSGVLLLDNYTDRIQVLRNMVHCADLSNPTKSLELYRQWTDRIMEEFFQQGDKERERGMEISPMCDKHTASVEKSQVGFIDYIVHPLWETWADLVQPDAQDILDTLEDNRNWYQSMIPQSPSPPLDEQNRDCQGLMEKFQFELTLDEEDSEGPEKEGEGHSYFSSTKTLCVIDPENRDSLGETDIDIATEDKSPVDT

This experiment addresses 3',5'-cyclic-AMP phosphodiesterase 4B (Homo sapiens) (UniProt Q07343). In words: qHTS Assay for Inhibitors of PDE-IV (AID 607). As to conditions: HEK293 ACTOne CNG channel cells, membrane potential fluorescence; series mostly up to 22.9 µM. The method, boiled down:
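Cell-based read-out of cAMP via a modified cyclic nucleotide-gated channel and membrane potential dye (535/590 nm) in HEK293 cells expressing PDE4 endogenously. Compounds tested up to 22.9 uM final; 100 uM RO 20-1724 reference.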
As to `COc1cccc(Cn2c(=O)c(-c3cccs3)nc3cnc(N4CCN(C)CC4)nc32)c1`, the Potency entry was “inactive”.
With `Cn1c(=O)c(-c2ccc(Cl)cc2)nc2cnc(Oc3ccccc3)nc21`, the Potency result is “inactive”.
In the case of `O=C(c1ccncc1)N1CCC2(CC1)CN(c1ccc(-c3ccccc3)cc1)C2`, the Potency entry was “inactive”.
With `N#Cc1ccc(CN2CC3(CCN(C(=O)c4ccncc4)CC3)C2)cc1`, the Potency result was “inactive”.
On to `COCCn1c(=O)c(-c2ccc(OC)cc2)nc2cnc(Oc3cccc(Cl)c3)nc21`, for which the Potency entry was “inactive”.
On to `COc1ccc(-c2nc3cnc(N4CCN(C)CC4)nc3n(CCC#N)c2=O)cc1`, for which the Potency result is “inactive”.
On to `O=C(c1cc(C(F)(F)F)cc(C(F)(F)F)c1)N1CCC2(CCCN(c3ccccn3)C2)CC1`, for which the Potency entry was “inactive”.
In the case of `O=S(=O)(c1ccccc1)N1CCC2(CCN(c3ncccn3)CC2)CC1`, the Potency result was “inactive”.
Consider `O=S(=O)(c1ccccc1)N1CCC2(CCCN(Cc3ccccc3)C2)CC1`, for which the Potency result was “inactive”.
`O=C(c1csnn1)N1CCC2(CCCN(c3ccccn3)C2)CC1`: the Potency result is “inactive”.
The entry for `COc1ccc(C(=O)N2CCC3(CCCN(Cc4nccs4)C3)CC2)cc1` is “inactive”; for `Cn1cccc1C(=O)N1CCC2(CCCN(Cc3nccs3)C2)CC1` it is “inactive”.
Regarding `O=C(c1cnccn1)N1CCC2(CC1)CN(Cc1ccccc1)C2`, the Potency entry was “inactive”.
Take `O=C(Oc1ccccc1)N1CCC2(CCCN(c3cccc(-c4ccccc4)c3)C2)CC1`: the Potency result was “inactive”.
As to `CS(=O)(=O)N1CCC2(CCN(Cc3ccc(C#N)cc3)CC2)CC1`, the Potency entry was “inactive”.
Consider `COc1ccc(C(=O)N2CCC3(CCCN(c4ccncc4)C3)CC2)cc1`, for which the Potency result is “inactive”.
The entry for `CC(=O)N1CCC2(CCN(Cc3ccc(C#N)cc3)CC2)CC1` is “inactive”; for `COc1ccccc1CNc1cc(-c2cccc(NS(C)(=O)=O)c2)ncn1` it is “inactive”.
In the case of `O=C(Oc1ccccc1)N1CCC2(CCCN(c3ncccn3)C2)CC1`, the Potency result was “inactive”.
As to `COc1ccc(-n2c(=O)c(-c3ccc(Cl)cc3)nc3cnc(N4CCOCC4)nc32)cc1`, the Potency entry is “inactive”.
As to `N#Cc1ccc(CN2CCCC3(CCN(C(=O)c4cnccn4)CC3)C2)cc1`, the Potency entry was “inactive”.
Regarding `O=C(c1ccncc1)N1CCC2(CCCN(c3ncccn3)C2)CC1`, the Potency result is “inactive”.
Consider `O=C(c1csnn1)N1CCC2(CCCN(c3ccc(-c4ccccc4)cc3)C2)CC1`, for which the Potency entry is “inactive”.
The entry for `Cn1c(=O)c(-c2ccccc2)nc2cnc(Oc3ccccc3)nc21` is “inactive”; for `O=C(c1ccco1)N1CCC2(CC1)CCN(c1ccccn1)CC2` it is “inactive”.
As to `O=C(c1ccncc1)N1CCC2(CCN(Cc3cc(C(F)(F)F)cc(C(F)(F)F)c3)CC2)CC1`, the Potency result is “inactive”.
Regarding `O=C(c1cccc(F)c1)N1CCC2(CC1)CCN(c1ccccn1)CC2`, the Potency result was “inactive”.
Turning to `COc1ncc2nc(C)c(=O)n(CCC#N)c2n1`, the Potency result is “inactive”.
The entry for `CCNc1ncc2nc(-c3ccc(Cl)cc3)c(=O)n(C3CC3)c2n1` is “inactive”; for `Cc1cccc(CNc2cc(-c3ccc(N(C)C)cc3)ncn2)c1` it is “inactive”; for `O=C(Oc1ccccc1)N1CCC2(CC1)CCN(c1ccccn1)CC2` it is “inactive”.
As for `COc1ccc(C(=O)N2CCC3(CCCN(c4ccc(-c5ccccc5)cc4)C3)CC2)cc1`, the Potency entry is “inactive”.
